# Assay outcomes from PubChem.
# HEK293 cAMP ctrl = raises cAMP in parental HEK293 cells, TSHR agonist counter-screen; 2.5% of 73,000 active; parental HEK293 CNG cAMP sensor, membrane potential fluorescence; AID 938; Potency, µM (doses to about 57.1 µM), for inactives: at the highest dose activation, usual class: activators; note: % of control where 0% means no effect; nearly all actives have a fitted effect of over 55% in size
#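 Parental HEK 293 cells stably expressing a cAMP-gated CNG channel were loaded with membrane potential dye containing 100 uM RO 20-1724 for 60 min. Compound added for 30 min; depolarization read as fluorescence intensity at 590 nm.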
# PK Bst = modulators of Bacillus stearothermophilus pyruvate kinase; purified pyruvate kinase, luminescence ATP production; ribose 5-phosphate activator present at AC10; Potency, µM; AID 361; 1.2% of 51,000 active; in the data active = potency below about 11 µM; inconclusive = mostly about 12 µM to 25 µM;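 the screen sought inhibitors and activators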;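 note: scaled between full activation by ribose 5 phosphate and full inhibition by luteolin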
# TSHR ag = activates the human thyroid stimulating hormone receptor; P16473; HEK293-CNG-TSHR cells (CNG channel as cAMP sensor), membrane potential dye, cAMP; Potency, µM (highest dose often 57.1 µM), without a hit: at the highest dose activation, most hits filed as activators; 0.48% of 73,000 active; AID 926; active = well fitted activation curve with a large enough effect in the main read-out, with a control signal flat, not every such curve was filed as active; inconclusive = small, poorly fitted or top-dose-only effect, or a change in a side signal; inactive = no such curve, though single readings can be large or run the other way; % of control where 0% means no effect;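 note: the control signal comes from parental cells without the receptor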
#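 cAMP rise detected as CNG-channel membrane depolarization by fluorescent dye (emission 590 nm), 30 min after compound, following 60 min dye loading containing 100 uM RO 20-1724 at room temperature. Cells: TSHR/CNG HEK 293, with parental CNG HEK 293 as control.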
# Luciferase inh = inhibitors of firefly luciferase; P08659; purified firefly luciferase, luminescence, 8 min; Potency, µM (series often up to 57.1 µM), without a hit: at the top dose activity change, negative = inhibition, actives largely listed as inhibitors; 2.2% of 72,000 active; AID 411; note: % is set by controls: 0 for no effect and ±100 for the full control effect; nearly all actives have a fitted effect of over 40% in size
# Target sequence (P08659 whole entry, looked up): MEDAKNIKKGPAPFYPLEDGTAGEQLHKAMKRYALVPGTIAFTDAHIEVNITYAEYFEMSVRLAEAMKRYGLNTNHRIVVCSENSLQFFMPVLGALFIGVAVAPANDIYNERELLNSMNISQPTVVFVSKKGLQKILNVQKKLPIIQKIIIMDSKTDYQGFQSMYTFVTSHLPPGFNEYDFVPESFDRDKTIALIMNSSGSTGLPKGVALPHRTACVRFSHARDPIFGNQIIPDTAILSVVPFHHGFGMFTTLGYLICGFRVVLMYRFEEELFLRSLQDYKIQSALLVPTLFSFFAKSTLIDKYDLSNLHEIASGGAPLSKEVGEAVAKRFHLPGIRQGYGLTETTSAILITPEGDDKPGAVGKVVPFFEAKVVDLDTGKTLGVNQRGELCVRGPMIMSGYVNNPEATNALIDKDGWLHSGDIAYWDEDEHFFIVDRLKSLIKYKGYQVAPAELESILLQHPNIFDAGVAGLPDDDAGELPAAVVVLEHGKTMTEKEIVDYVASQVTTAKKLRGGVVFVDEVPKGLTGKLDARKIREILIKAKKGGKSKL
#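 Compounds were tested as concentration series (qHTS) against purified P. pyralis luciferase with luciferin and 10 uM ATP in 50 mM imidazole pH 7.2, 50 mM KCl, 7 mM MgCl2, 0.01% Tween 20, 0.05% BSA. Luminescence was read after 8 min at ambient temperature.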
# An asterisk follows results filed as active; i = inactive; ? = inconclusive; . = no result shown; [ ] = dose if it differs, or a comment. In the library only some 5.2% were active in any assay of this set; here they are far more common. Unless noted, calls come from the whole dose curve; as a rule, active = well fitted curve in the direction sought with a large enough effect; inconclusive = small, poorly fitted or top-dose-only effect, or another doubt; inactive = no such curve, though single readings can be large; an effect the other way counts as inactive or inconclusive. Potency is the fitted concentration of half-maximal effect.
SMILES,HEK293 cAMP ctrl,PK Bst,TSHR ag,Luciferase inh
COc1cc(CCC(=O)OCn2nnc3ccccc3c2=O)cc(OC)c1OC,6.4%,>57,1.8%,2.4%
CCOC(=O)c1c(C)c(C(=O)Nc2ccc3c(c2)OCCO3)c(C)n1C,26.2%,>57,-1.5%[11.4 µM],-6.8%
Cc1ccc(CNc2ccc3c(c2)ncn3C)cc1,-9.9%,>57,-9.3%,-16.3%
CCOC(=O)c1cc2c(ccn2C)n1Cc1ccccc1C,25.1µM*,>57,?,-0.8%
COc1ccccc1CNc1nc(-c2cccnc2)nc2ccccc12,?,.,?,-2.1%[2.29 µM]
CCOCCn1c(-c2ccc(OC)cc2)nc2ccccc21,12.3%,.,1.1%[11.4 µM],-26.7%
COCCn1c(=O)c(-c2ccc(OC)cc2)nc2cnc(Oc3ccc(OC)cc3)nc21,?,.,?,1.0%[11.4 µM]
Cc1cccc(C(C)C)c1-n1nnnc1-c1ccccc1,20µM*,.,?,-10.2%
COc1ccc(Br)cc1CNC(=O)C1CCCN(S(C)(=O)=O)C1 (stereo unspecified),-16.6%,5.38*,-24.2%,10µM*
CC(C)c1ccc(NC(=O)c2csnn2)cc1,-14.1%,i,-5.3%,5.01µM*
CCc1ccc(N2CC(C(=O)Nc3ccccc3F)CC2=O)cc1 (stereo unspecified),6.3%,.,6.7%,.
CCCn1cnc2cc(NCc3cccc(OC)c3O)ccc21,-15.4%,.,-8.3%,15.8µM*
Cc1ccccc1C(=O)Nc1ccccc1,7.0%,.,9.3%,-19.0%
NC(=O)c1ccccc1N/C=C/C(=O)c1ccco1,3.2%,?,9.5%,10µM*
O=C(Nc1ccc(N2CCCCC2)c(Cl)c1)c1ncn[nH]1,-4.5%,.,-16.7%,10µM*
CC1=C(C(=O)OCC2CCCO2)C(c2ccncc2)C2=C(CC(C)(C)CC2=O)N1 (stereo unspecified),3.98µM*,>57,?,-3.9%
Cc1ccc2nc3sc(C(=O)N4CCOCC4)c(N)c3cc2c1,6.2%,1.84*,-2.6%,2µM*
CCN1CCC[C@@H]1CNC(=O)c1cc(S(N)(=O)=O)ccc1OC,-1.1%,.,1.2%,-1.0%
CCc1ccc2oc(-c3cc(N)ccc3Cl)nc2c1,-13.6%,2.87*,-19.0%,2.51µM*
COC(=O)c1ccc(-c2cc(C(=O)O)c3cc4c(cc3n2)OCCO4)cc1,7.1%,?,14.2%,3.16µM*
CCCOc1ccc(C(=O)C(c2ccccc2)N2CCOCC2)cc1 (stereo unspecified),25.1µM*,>57,?,1.1%
COc1cccc(-c2nnc(Nc3nc4c(F)cccc4s3)o2)c1,-4.1%,i,-5.2%,12.6µM*
N#Cc1cc(-c2ccccc2)oc1NC(=O)c1ccco1,1.7%,.,5.5%,25.1µM*
O=C(c1ccco1)N1CCC(c2nc(-c3ccccc3Cl)no2)CC1,?,>57,?,-1.9%
COc1ccc(C(c2nnnn2C2CCCCC2)N2CCN(c3ccc(OC)cc3)CC2)cc1 (stereo unspecified),15.9%,>57,17.9%,0.5%
SMILES,HEK293 cAMP ctrl,PK Bst,TSHR ag,Luciferase inh
CC1c2[nH]c3ccccc3c2CCN1C(=O)Nc1ccccc1 (stereo unspecified),-11.6%,>57,-9.9%,2.1%
O=C(CSc1ncnc2c1oc1ccccc12)Nc1cccc(Cl)c1,?,>57,?,3.3%
CCn1c(NC(=O)c2cccs2)nc2ccccc21,15.8µM*,.,?,-20.8%
COC(=O)[C@@]1(Cc2ccccc2)[C@H]2c3cc(C(=O)N4CCCC4)n(Cc4ccccn4)c3C[C@H]2CN1C(=O)c1ccccc1,3.16µM*,.,?,.
CCc1cc2ccc(OC)cc2nc1SCC(=O)Nc1cc(C)on1,?,>57,?,-0.9%
CCCC(c1nnnn1Cc1ccccc1)N1CCN(c2ccccc2OC)CC1 (stereo unspecified),10µM*,>57,?,2.2%
CC(C)=CCC(C)(C)C1OCCN1C(=O)Nc1ccccc1 (stereo unspecified),24.1%,>57,10µM*,1.9%
O=C(CN(C(=O)Cn1nnc(-c2cccs2)n1)c1ccc2c(c1)OCCO2)NC1CCCCC1,12.2%,>57,8.6%,0.7%
O=C(COC(=O)C1CCCCC1C(=O)N1CCc2ccccc21)NCc1ccco1 (stereo unspecified),20µM*,>57,?,0.3%
O=C(c1ccco1)N(Cc1ccco1)c1ccc(O)cc1,6.4%,>57,1.4%,0.8%
CN(C)c1ccc(C(=C2C=CC(=[N+](C)C)C=C2)c2ccc(N(C)C)cc2)cc1,-39.6%,.,?,.
COc1ccc(-c2nc3cnc(Nc4cccc(OC)c4)nc3n(Cc3cccs3)c2=O)cc1,11.6%,.,1.7%,0.7%[11.4 µM]
COc1cc(NC(=O)COc2ccc(-n3cnnn3)cc2)c(OC)cc1Cl,-3.1%,.,6.7%,-0.1%
O=C(NCc1ccccc1F)C1CCN(C(=O)NCc2ccccc2)CC1,0.1%,>57,-3.5%,0.6%
O=C(COC(=O)c1cccc(NC(=O)c2ccco2)c1)c1ccc(Br)cc1,?,.,?,2.51µM*
Clc1ccc(Cn2nnc(-c3ccc(CN4CCOCC4)cc3)n2)cc1,31.6µM*,.,?,-1.7%
COC(=O)[C@@]1(Cc2ccc(F)cc2)[C@H]2c3cc(C(=O)N(C)C)n(CC4CC4)c3C[C@H]2CN1C(=O)c1ccccc1,6.31µM*,.,?,.
CCNc1ncc2nc(CCc3ccccc3)c(=O)n(Cc3cccc(OC)c3)c2n1,20.7%,.,27.6%,0.4%[11.4 µM]
COc1cccc(CNc2ccc3c(c2)ncn3C(C)C)c1OC,0.5%,.,-0.8%,12.6µM*
C/C=C/c1ccc(OCCSc2nc(C)cc(=O)[nH]2)c(OC)c1,-4.4%,.,15.7%,-22.0%
CCCn1c(=N)c(C(=O)NCC2CCCO2)cc2c(=O)n3cccc(C)c3nc21 (stereo unspecified),-7.0%,>57,.,-0.7%
COc1cc(=O)n(C)c2cc(N(C)C)ccc12,-4.2%,4.87*,-7.9%,-2.6%
COc1ccc(OC)c(S(=O)(=O)N2c3ccccc3CC2C)c1 (stereo unspecified),?,>57,?,0.0%
COc1cccc(NC(=O)c2oc3ccccc3c2NC(=O)c2ccc3c(c2)OCO3)c1,15.9%,i,.,3.98µM*
COc1ccccc1NC(=O)CSc1nnc(-c2ccccn2)n1Cc1ccco1,-8.2%,.,.,1.9%
SMILES,HEK293 cAMP ctrl,PK Bst,TSHR ag,Luciferase inh
CCCc1c(C(=O)OCC)[nH]c2c1C(=O)CCC2,1.1%,.,5.4%,2.6%
COc1ccc(N(CC(=O)Nc2ccc3c(c2)OCO3)S(=O)(=O)c2c(C)nn(C)c2C)cc1,-5.6%,.,-3.9%,-5.8%
Cc1ccnc(NC(=O)CCC2CCCCC2)c1,?,.,?,20µM*
COc1ccc(N(CN2C(=O)c3ccccc3C2=O)C(=O)C(C)C)cc1,-1.2%,>57,-5.4%[11.4 µM],2.6%
O=S(=O)(Nc1cccnc1)c1ccc(C2CCCCC2)cc1,25.1µM*,>57,?,-0.4%
COc1ccccc1-c1ccc2ncnc(NCc3ccccc3)c2c1,?,.,?,0.4%[2.29 µM]
CCOC(=O)c1cnc(-n2nc(C)cc2C)nc1NCCc1ccccc1,25.1µM*,?,?,0.8%
Nc1ccc2oc(-c3ccccc3Cl)nc2c1,.,3*,.,3.16µM*
O=C(CN1CC(=O)Oc2ccccc21)NCc1ccco1,1.4%,>57,-1.1%,2.7%
O=c1c(-c2cccs2)nc2cncnc2n1-c1ccccc1,25.1µM*,.,?,-3.7%[11.4 µM]
CCC(Oc1ccccc1)C(=O)Nc1ccccc1OC (stereo unspecified),31.6µM*,.,?,1.2%
O=S(=O)(c1ccc(S(=O)(=O)N2CCCC2)cc1)N1CCCCCC1,2.6%,>57,-4.4%,3.9%
